Experiment [1] deals with Aryl hydrocarbon receptor (Homo sapiens) (UniProt P35869). Kind of experiment: qHTS assay to identify small molecule that activate the aryl hydrocarbon receptor (AhR) signaling pathway (AID 743085).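 For activation: HG2L7.5c1 human HepG2 liver cells with stably integrated DRE-driven firefly reporter; series mostly up to about 70 µM.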 Note: nearly all actives have a fitted effect of over 15% in size. Note: potency is the fitted concentration of half-maximal effect. A digest of the protocol:
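Steps: seed HepG2-AhR-luc cells; allow 5 h at 37C; pin-transfer test compound or vehicle; incubate 24 h at 37C; add viability dye (30 min, 37C) and read fluorescence; add luciferase substrate (30 min, RT) and read luminescence.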

The nature of experiment [2]: qHTS assay to identify small molecule that activate the aryl hydrocarbon receptor (AhR) signaling pathway - cell viability counter screen (AID 743086).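 Note: HepG2 liver cells carrying the AhR DRE luciferase reporter; series mostly up to about 70 µM; nearly all actives have a fitted effect of over 45% in size.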 A digest of the protocol:
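HepG2-AhR-luc (HG2L7.5c1) cells, 4000/well, were preincubated 5 h at 37C, exposed to compound in qHTS format for 24 hr at 37C, then given CellTiter-Fluor for 30 min; viability was read as fluorescence in the reporter wells.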
In general terms: Quantitative high-throughput screening tests each substance at several concentrations.

The target in experiment [3] is Peroxisome proliferator-activated receptor gamma (Homo sapiens) (UniProt P37231). Kind of experiment: qHTS assay to identify small molecule antagonists of the peroxisome proliferator-activated receptor gamma (PPARg) signaling pathway (AID 743191; calls by dose curve; note: series mostly up to about 63 µM; nearly all actives have a fitted effect of over 30% in size). A digest of the protocol: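 GeneBLAzer PPARg UAS-bla HEK293H cells carrying a UAS-driven beta-lactamase reporter were plated at 3000 cells/well, preincubated 5 h at 37C, then given compound for 17 h at 37C; LiveBLAzer B/G FRET substrate was read after 1 h at room temperature.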
Peroxisome proliferator-activated receptor gamma (Homo sapiens), sequence (P37231 whole entry, looked up): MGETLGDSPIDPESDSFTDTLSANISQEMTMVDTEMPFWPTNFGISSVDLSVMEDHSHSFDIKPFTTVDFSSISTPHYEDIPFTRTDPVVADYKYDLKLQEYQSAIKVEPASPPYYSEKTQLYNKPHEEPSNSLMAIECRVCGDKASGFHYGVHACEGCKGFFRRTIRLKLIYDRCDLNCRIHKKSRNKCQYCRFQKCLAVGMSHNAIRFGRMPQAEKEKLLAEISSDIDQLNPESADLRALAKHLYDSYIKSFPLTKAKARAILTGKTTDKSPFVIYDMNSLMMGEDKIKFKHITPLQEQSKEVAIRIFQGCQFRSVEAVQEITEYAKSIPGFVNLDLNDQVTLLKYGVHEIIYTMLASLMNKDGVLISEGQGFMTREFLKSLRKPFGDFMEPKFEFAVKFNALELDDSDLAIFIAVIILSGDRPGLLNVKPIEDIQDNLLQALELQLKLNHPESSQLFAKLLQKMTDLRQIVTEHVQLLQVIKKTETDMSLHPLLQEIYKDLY

A short description of experiment [4]: qHTS assay to identify small molecule antagonists of the peroxisome proliferator-activated receptor gamma (PPARg) signaling pathway - cell viability counter screen (AID 743194). Note: nearly all actives have a fitted effect of over 55% in size. In short, it runs like this:
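PPARg-UAS-bla HEK293H cells were plated, rested 5 h at 37 C, then treated with compounds plus rosiglitazone (50 nM final) for 17 h at 37 C; viability was then read by CellTiter-Glo luminescence after 30 min at room temperature.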

A short description of experiment [5]: qHTS assay for small molecule agonists of the antioxidant response element (ARE) signaling pathway (AID 743202; active = well fitted activation curve with a large enough effect in the signal ratio in the repeat runs, not every such curve was filed as active; the % refers to the signal ratio). In short, it runs like this:
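Compounds delivered in DMSO to ARE-bla HepG2 cells (2,000 cells/well, pre-incubated 5 h) and left 16 h at 37 C. LiveBLAzer B/G FRET substrate then added for 2 h at RT before fluorescence reading.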

Experiment [6] is described as follows: qHTS assay for small molecule agonists of the antioxidant response element (ARE) signaling pathway - cell viability counter screen (AID 743203; calls by dose curve; note: nearly all actives have a fitted effect of over 55% in size). A digest of the protocol:
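ARE-bla HepG2 cells were plated, rested 5 h at 37C/5% CO2, then exposed to compounds in DMSO for 16 h. Viability was read as CellTiter-Glo luminescence after 30 min at room temperature, in the same wells as the ARE screen.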

Experiment [7] is described as follows: qHTS assay for small molecule activators of the heat shock response signaling pathway - cell viability counter screen (AID 743209). Note: nearly all actives have a fitted effect of over 50% in size. In short, it runs like this:
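HSE-bla HeLa cells plated overnight, then exposed to Tox21 compounds (23 nL in DMSO) for 5 h at 37 C. After the bla reporter read, CellTiter-Glo was added in the same wells and luminescence read after 30 min at room temperature.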

The nature of experiment [8]: qHTS assay for small molecule activators of the heat shock response signaling pathway (AID 743210; active = well fitted activation curve with a large enough effect in the signal ratio in the repeat runs, with a control signal flat, not every such curve was filed as active; the % refers to the signal ratio;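 note: HeLa cells with beta-lactamase reporter driven by heat shock elements; series mostly up to about 63 µM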). A digest of the protocol: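 Reporter gene assay: HeLa cells stably bearing an HSE-bla construct, compound treatment 5 h at 37 C, LiveBLAzer substrate 2.5 h at RT, fluorescence intensity.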
Experiment [9] in a line: qHTS assay to identify small molecule agonists of the peroxisome proliferator-activated receptor delta (PPARd) signaling pathway - cell viability counter screen (AID 743211). Note: nearly all actives have a fitted effect of over 55% in size. In short, it runs like this: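 Viability of GeneBLAzer PPARd UAS-bla HEK293H cells was assessed after 17 h compound incubation at 37C, using CellTiter-Glo reagent added after the reporter read and luminescence recorded 30 min later.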

Structures are written as SMILES. Inconclusive results are not listed. Calls of active or inactive are those of the source. Unless noted, calls come from the whole dose curve; as a rule, active = well fitted curve in the direction sought with a large enough effect in the repeat runs; inconclusive = weak or mixed curves; inactive = no such curve, though single readings can be large; an effect the other way counts as inactive or inconclusive.

Aryl hydrocarbon receptor (Homo sapiens), sequence (P35869 whole entry, looked up): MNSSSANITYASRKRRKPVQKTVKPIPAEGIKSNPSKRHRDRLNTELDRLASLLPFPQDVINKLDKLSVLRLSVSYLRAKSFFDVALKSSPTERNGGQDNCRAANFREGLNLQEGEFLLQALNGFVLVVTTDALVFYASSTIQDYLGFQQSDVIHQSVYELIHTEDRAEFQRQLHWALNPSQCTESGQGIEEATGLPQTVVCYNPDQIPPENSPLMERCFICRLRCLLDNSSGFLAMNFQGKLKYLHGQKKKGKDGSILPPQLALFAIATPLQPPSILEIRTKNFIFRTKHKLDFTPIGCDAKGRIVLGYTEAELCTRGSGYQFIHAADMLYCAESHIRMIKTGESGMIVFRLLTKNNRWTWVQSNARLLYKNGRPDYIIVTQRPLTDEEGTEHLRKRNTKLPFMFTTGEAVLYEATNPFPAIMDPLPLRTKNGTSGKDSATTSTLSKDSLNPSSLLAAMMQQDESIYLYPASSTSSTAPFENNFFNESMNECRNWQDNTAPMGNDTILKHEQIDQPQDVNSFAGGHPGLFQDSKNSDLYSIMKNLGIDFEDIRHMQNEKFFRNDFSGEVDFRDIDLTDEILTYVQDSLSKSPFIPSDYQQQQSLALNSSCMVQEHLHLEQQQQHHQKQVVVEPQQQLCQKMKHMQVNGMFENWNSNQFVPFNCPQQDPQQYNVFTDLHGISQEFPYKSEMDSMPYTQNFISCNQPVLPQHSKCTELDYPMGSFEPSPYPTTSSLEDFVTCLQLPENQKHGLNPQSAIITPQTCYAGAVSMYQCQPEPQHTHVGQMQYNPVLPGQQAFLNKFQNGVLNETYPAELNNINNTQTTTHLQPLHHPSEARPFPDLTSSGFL

Regarding `COCc1nnc(-c2ccc[n+]([O-])c2)n1-c1c(Cl)c(Cl)cc2[nH]c(=O)c(=O)[nH]c12`, the Potency entry in experiment [1], in experiment [5] and in experiment [7] was “inactive” throughout. Also, the molecule was called inactive in experiment [2], in [3], in [4], in experiment [6], in experiment [8] and in [9].
In the case of `CCO[Si](CC(C)C)(OCC)OCC`, the Potency result in [1] and in experiment [7] was “inactive” each time. For the same molecule, the outcome in [2], in experiment [3], in experiment [6] and in experiment [8] was inactive.
For `CC1(C)C(=O)C(C)(C)C1=O`, the Potency entry in experiment [1] and in experiment [7] was “inactive” each time. The call in [2], in [4], in experiment [6], in [8] and in experiment [9] was inactive.
In the case of `Cc1ccc2ccccc2n1`, the Potency result in experiment [1], in experiment [5] and in [7] was “inactive” each time. In addition, the result in [2], in [3], in experiment [4], in experiment [6] and in [9] was inactive.
Consider `CCOc1ccccc1OCCN[C@H](C)Cc1ccc(OC)c(S(N)(=O)=O)c1`, for which the Potency result in experiment [1] and in [7] was “inactive” each time. Besides, the result in [2], in experiment [4], in [6], in [8] and in [9] was inactive.
Regarding `COc1ccc2cc(CCC(C)=O)ccc2c1`, the Potency in experiment [1] was 3.2 µM (active). The outcome in experiment [2], in experiment [3], in experiment [4], in experiment [6], in experiment [8] and in experiment [9] was inactive. Also, in [7], the Potency entry was “inactive”.
As to `CCCCCCC(O)CO` (stereo not drawn), the Potency result in [1] and in experiment [7] was “inactive” each time. Moreover, the call in [2], in experiment [3], in experiment [4], in experiment [6], in [8] and in experiment [9] was inactive.

The values above are taken from PubChem BioAssay (Tox21).
